In the library only some 6.8% were active in any assay of this set; here they are far more common.
PINK1 expr mod – PINK1 expression modulation; PINK1 immunofluorescence, high-content cytometry, 24 h; Potency, µM (series often up to 76.6 µM), for the others: at the top dose activation (PINK1 increase), actives largely listed as activators; actives 0.2% (n = 410,000); AID 624263; active = well fitted activation curve with a large enough effect; inconclusive = small, poorly fitted or top-dose-only effect; cell line not stated here; also: % of control where 0% means no effect; nearly all actives have a fitted effect of over 65% in size
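PINK1 protein level read as immunofluorescence by microplate cytometer in a fixed, stained stable cell line after 24 h exposure to five compound concentrations, with CCCP as control.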
MCF10A rerep – induces DNA re-replication in MCF 10a normal breast cells. AID 624296. MCF 10A DNA re-replication, Hoechst nuclear intensity, 48 h. Potency, µM (highest dose often 46.1 µM), for the others: at the top dose activity, positive = re-replication, usual class: activators. actives 2.9% (n = 350,000); also: % of control where 0% means no effect; nearly all actives have a fitted effect of over 50% in size
KB-V1 MDR tox – KB-V1 MDR subline cytotoxicity | Potency, µM (top dose mostly 46.1 µM), usual class: cytotoxic | KB-V1 MDR cells viability, CellTiter-Glo, 72 h | actives 3.4% (n = 400,000); also: % is scaled to controls: 0 for no effect and ±100 for the full control effect; nearly all actives have a fitted effect of over 60% in size
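Cytotoxicity toward P-gp-expressing KB-V1 cells was determined as loss of CellTiter-Glo luminescence after 72 h at 37 degrees C. Compounds were tested in quantitative HTS format across a concentration range, with curves fitted to normalized data.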
SW480 rereplic – induces DNA re-replication in SW480 colon adenocarcinoma cells | Potency, µM (titrated, usually from 46.1 µM), for the others: top-dose re-replication activation, usual class: activators | actives 1.8% (n = 340,000) | SW480 DNA re-replication, Hoechst DNA content imaging, 48 h; also: % of control where 0% means no effect; nearly all actives have a fitted effect of over 55% in size
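Image-based DNA-content assay: after two days of treatment, nuclei were labelled with the DNA dye Hoechst and imaged, and hits were compounds raising the count of nuclei showing high fluorescence intensity.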
TSG101-PTAP inh – blocks PTAP/TSG101 interaction to inhibit HIV-1 budding; Potency, µM (highest dose often 115 µM), inactives show at the top dose activity change, negative = inhibition, usual class: inhibitors; 340,000 tested, under 10 active; AID 493005; Fluorescence polarization, FITC-PTAP peptide / Tsg101 binding; active = well fitted inhibition curve with a large enough effect in the main read-out, with a control signal flat, not every such curve was filed as active; inconclusive = small, poorly fitted or top-dose-only effect, or effect the other way, or a change in a side signal; inactive = no such curve, though single readings can be large or run the other way; also: % of control where 0% means no effect
Target sequence (Q99816 whole entry, looked up): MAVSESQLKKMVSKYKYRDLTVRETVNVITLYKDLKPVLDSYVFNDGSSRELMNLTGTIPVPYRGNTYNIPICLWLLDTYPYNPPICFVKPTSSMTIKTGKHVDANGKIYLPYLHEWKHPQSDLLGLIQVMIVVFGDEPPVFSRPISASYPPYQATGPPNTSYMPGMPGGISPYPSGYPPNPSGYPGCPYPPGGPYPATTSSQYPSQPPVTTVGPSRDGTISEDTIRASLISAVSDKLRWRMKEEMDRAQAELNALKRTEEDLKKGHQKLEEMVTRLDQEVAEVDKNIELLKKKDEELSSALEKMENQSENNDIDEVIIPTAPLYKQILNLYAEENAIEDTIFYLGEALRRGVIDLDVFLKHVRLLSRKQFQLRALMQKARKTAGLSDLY
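Tsg101 binding domain (10 uM final) was mixed with compound and a FITC-labeled PTAP peptide (50 nM final) in HEPES pH 7.5 buffer with NaCl, Tween 20, EDTA and TCEP; fluorescence polarization was read after 20 min at r.t.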
KB-3-1 cytotox – KB-3-1 parental cell cytotoxicity; KB-3-1 viability, CellTiter-Glo ATP luminescence, 72 h; Potency, µM (top dose mostly 46.1 µM), most hits filed as cytotoxic; actives 1.4% (n = 400,000); AID 1347075; also: % is scaled to controls: 0 for no effect and ±100 for the full control effect; nearly all actives have a fitted effect of over 60% in size
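Screening of KB-3-1 cells (DMEM, 10% FBS, phenol-red free) ran from lowest to highest compound concentration; after 72 h at 37 °C viability was read luminescently and curves fitted.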
The depositor's hits bear a star; i = inactive; ? = inconclusive; nt = no result given; ! = repeats disagree; [ ] = remark or other dose. Unless noted, calls follow the shape of the dose curve; as a rule, active = well fitted curve in the direction sought with a large enough effect; inconclusive = small, poorly fitted or top-dose-only effect, or another doubt; inactive = no such curve, though single readings can be large; an effect the other way counts as inactive or inconclusive. Potency is read from the fitted curve at half-maximal effect.

SMILES	PINK1 expr mod	MCF10A rerep	KB-V1 MDR tox	SW480 rereplic	TSG101-PTAP inh	KB-3-1 cytotox
N#CC1(c2ccc(NC(=O)c3ccccc3F)cc2)CCCC1	-0.1%	14.1%	23.1µM*	2.0%	-0.7%	?
Cc1cccc(N(Cc2ccccc2)C(=O)c2ccc(F)c(S(=O)(=O)N3CCOCC3)c2)c1	2.3%	3.7%	i	1.0%	-0.4%	i
CC(c1ccon1)N(C)C(=O)CCc1nnc(C2(c3ccc(Cl)cc3)CCC2)o1 (stereo not given)	-0.5%	0.581µM*	?	3.7%	1.8%	i
C1CCC(C(CC2CCCCN2)C2CCCCC2)CC1 (stereo not given)	-0.6%	?	18.4µM*!	nt	-4.0%	?
Cc1cccc(-n2cc(CN(C)Cc3nccn3C)c(-c3cccc(F)c3)n2)c1	1.0%	?	i	18.4µM*	-3.5%	i
COc1ccccc1OCC(=O)Nc1ccc(C(=O)Nc2ccccc2C(=O)O)cc1	0.3%	nt	i	nt	nt	i
CCOC(=O)c1c(C)[nH]c(C(=O)CN2C(=O)C(=O)N(CC(C)C)C2=O)c1C	0.9%	-5.5%	i	-7.1%	0.8%	i
Cc1c(C(=O)N2CCOCC2)oc2c1-c1nn(CC(=O)NCc3cccc(Cl)c3)cc1CC2	-0.9%	nt	nt	nt	nt	nt
O=C(NNc1ccc(F)cc1F)c1cccs1	0.6%	nt	nt	nt	nt	nt
COc1cccc(/C=c2\s/c(=C\C(=O)C(C)(C)C)[nH]c2=O)c1	7.1%	?	14.6µM*	?	-2.5%	?
Cc1ccc2ccc3cccnc3c2n1	2.6%	11.5%	?	?	-1.7%	11.6µM*
CC(C)(C)C(=O)NC1CC(=O)N(c2ccc3c(c2)OCCO3)C1 (stereo not given)	0.2%	nt	i	nt	nt	i
CC(=O)c1cccc(NC(=O)CN2C(=O)CC(c3ccc(C)cc3C)=Nc3ccccc32)c1	-0.9%	nt	nt	nt	nt	nt
C/C(CCc1ccccc1)=N\NC(=O)C(=O)Nc1cccc(Cl)c1	4.2%	0.259µM*	i	7.4%	-6.5%	i
CCOC(=O)c1c(NC(=O)/C=C/c2ccc3c(c2)OCO3)sc(C)c1CC	8.2%	8.2µM*	i	2.1%	-1.0%	20.6µM*
COc1ccc(C2=NN(c3ccc(C(=O)O)cc3)C(c3ccc(OC)c(OC)c3)C2)cc1 (stereo not given)	-1.8%	3.26µM*	i	18.4µM*	-7.8%	?
CCN1CCN(c2nc3c(C)cccn3c(=O)c2/C=C(\C#N)C(=O)NCCOC)CC1	-1.2%	16.4µM*	i	6.51µM*	4.6%	?
CC(C)Oc1ccc(CNC(=O)CN2C(=O)CCn3nc(-c4cn(C)c5ccccc45)cc32)cc1	-1.0%	nt	i	nt	nt	i
COc1ccccc1NC(=S)N(C(C)C)C(C)c1ccccn1 (stereo not given)	3.0%	-5.6%	i	-16.0%	-1.8%	i
COc1ccccc1Nc1ncnc2c1cnn2-c1cccc(C)c1	6.4%	?	i	5.5%	0.6%	i
N#Cc1ccc(CN2CCC3(CC2)CCN(C(=O)c2cnccn2)CC3)cc1	-0.3%	nt	nt	nt	nt	nt
CC1CCC(C(=O)NC(C(=O)NCc2cccnc2)C(C)C)CC1 (stereo not given)	1.9%	1.2%	20.6µM*	-3.0%	-6.3%	i
Cc1cccc(Cn2cc3c(=O)n(CC(=O)Nc4c(C)cccc4C)nc-3c3cc(F)ccc32)c1	1.8%	nt	i	nt	nt	i
